Among all 130,000 compounds or so, about 550 (0.42%) were called active. Roughly 4% stayed inconclusive and do not appear here. For the sample, actives were picked, then their nearest neighbours and some compounds at random. Values without a mark were called inactive. Calls come from the whole dose curve; as a rule, active = well fitted inhibition curve with a large enough effect; inconclusive = small, poorly fitted or top-dose-only effect, or effect the other way; inactive = flat fitted curve, though single readings scatter.
Assay: qHTS Assay for Inhibitors of the ERK Signaling Pathway using a Homogeneous Screening Assay; Stimulation with EGF; note: nearly all actives have a fitted effect of over 55% in size;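 for activity change, negative = inhibition: plate controls were stimulated vehicle wells for no effect and unstimulated vehicle basal for full effect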
Conditions: HEK293-V1b, EGF-stimulated phospho-ERK AlphaScreen; series mostly up to 11.5 µM; activity change, negative = inhibition: at the top concentration
Method in brief: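 After overnight plating in 1% FBS, HEK293-V1b cells received test compound for half an hour, then a 5 min pulse of EGF (25 nM); ERK phosphorylation in lysates was read by bead-based AlphaScreen.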
Potency is the fitted concentration of half-maximal effect.

| Compound | activity change, negative = inhibition | Potency |
| --- | --- | --- |
| CCN(CC)CCCSc1nc2ccccc2s1 | -6.48% | – |
| CC(C)C1Nc2c(C(=O)O)cccc2C(Nc2ccccc2C(=O)O)C1(C)C (centres undefined) | 1.59% | – |
| COc1ccc(OC)c(NC(=O)N[C@H](Cc2ccccc2)C(=O)NN)c1 | 2.4% [at 57.5 µM] | – |
| CC(C)(C)c1cc(P(=O)(c2ccccc2)c2ccccc2)ccc1O | 8.91% [at 57.5 µM] | – |
| COCCCNC(=S)N(Cc1ccccc1)Cc1ccc(F)cc1 | 0.532% | – |
| CCC(C)NC(=O)CN(C1CCCCC1)S(C)(=O)=O (centres undefined) | -0.213% | – |
| CN(C)S(=O)(=O)c1ccc(Cl)c(NC(=O)COC(=O)CC(NC(N)=O)c2ccc(Cl)cc2)c1 (centres undefined) | 9.73% [at 57.5 µM] | – |
| O=C(NC(=S)NC1CCSC1=O)c1ccccc1F (centres undefined) | – | 20 µM (active) |
| CC1=NNC(=O)C1CCC(=O)N/N=C(\C)c1ccc(Cl)cc1 (centres undefined) | -12.6% [at 57.5 µM] | – |
| CS(=O)(=O)N(CC(=O)N1CCCC1)Cc1ccccc1 | -2.52% | – |
| Cc1cc(C)c2c(NC(=O)C3CC3)nn(C)c2n1 | 0.186% | – |
| O=C(CSc1nc2ccccc2s1)Nc1ccc(C(=O)O)cc1 | 8.22% [at 57.5 µM] | – |
| O=C(NCc1ccccc1Cl)C1CCN(S(=O)(=O)N2CCOCC2)CC1 | -3.09% | – |
| CC(C)N(Cc1nc(-c2ccc3c(c2)OCO3)no1)CC1CCC(=O)N1 (centres undefined) | 4.58% | – |
| COc1ccccc1Cn1c(CO)nc2ccccc21 | -2.95% [at 57.5 µM] | – |
| CN(C)c1ccc(Nc2c3c4c(cccc4n(C)c2=O)C(=O)c2ccccc2-3)cc1 | – | 3.16 µM (active) |
| CCOc1ccc(C2NC(=S)NC3=C2CCc2ccccc23)cc1 (centres undefined) | 0.15% [at 57.5 µM] | – |
| CC(CO)NCC12CC3CC(CC(C3)C1)C2 (centres undefined) | -23.6% | – |
| N#C/C(=C\c1ccccc1C(F)(F)F)C(=O)Nc1ccccc1F | -4.8% | – |
| Cc1cc(Oc2ccc(Cl)cc2)nc(SCC(=O)c2ccccc2)n1 | 5.47% | – |
| O=C(CN1CCCC1)N1CCN(c2ccccc2)CC1 | 5.85% | – |
| CCC(C)N1C(=S)SC(C)(C)C1N(O)C(=O)NC1CCCCC1 (centres undefined) | -10.1% [at 57.5 µM] | – |
| COC(OC)c1ccnc(SCc2ccccc2Cl)n1 | -7.52% [at 57.5 µM] | – |
| Cc1c(Cc2ccccc2)c(=O)oc2cc(OCC(N)=O)ccc12 | -6.39% | – |
| Cc1ccc(/C=N/NC(=S)Nc2cccc(S(=O)(=O)N(C)C)c2)o1 | 7.91% [at 57.5 µM] | – |

| Compound | activity change, negative = inhibition | Potency |
| --- | --- | --- |
| CCOc1ccc(/C=C(/NC(=O)c2ccccc2)C(=O)NCCC(=O)O)cc1 | -5.71% | – |
| CCNc1nc(-c2cc3ccccc3o2)cs1 | -4.57% | – |
| O=C(CCNc1n[nH]c(=O)[nH]c1=O)N/N=C\c1ccc(Br)cc1 | 4.1% [at 57.5 µM] | – |
| O=C1CC2(CC(c3ccc(Cl)cc3)=NO2)C(=O)N1c1ccccc1 (centres undefined) | -1.21% [at 57.5 µM] | – |
| CSc1ccccc1C(=O)NCc1ccccc1 | -3.76% | – |
| CCCn1nc(Oc2nc(NC(C)C)nc(N(C)C)n2)ccc1=O | -6.22% | – |
| O=C(Nc1ccc2oc(-c3ccccc3F)nc2c1)c1ccco1 | 0.33% | – |
| O=C(COC(=O)c1ccc(S(=O)(=O)Nc2ccccc2)cc1)NCC1CCCO1 (centres undefined) | 12.7% [at 57.5 µM] | – |
| O=C1CC(c2c(F)cccc2Cl)C(n2cncn2)C(O)=C1C1NCCc2ccccc21 (centres undefined) | -2.18% | – |
| O=C(O)c1ccc(/C=N/Nc2nc(N3CCCCC3)nc(N3CCCCC3)n2)cc1 | -5.89% [at 57.5 µM] | – |
| CC(C)NC(=O)NC(=O)CSc1nnc(-c2ccccc2F)n1N | 3.58% | – |
| CN(C)CCCn1c(SCCN2C(=O)c3ccccc3C2=O)nc2ccccc2c1=O | -9.18% | – |
| NS(=O)(=O)c1ccc(NC(=O)COC(=O)c2ccco2)cc1 | 10.8% | – |
| O=C(N/N=C1\CCSC1)c1cc(Cl)ccc1O | 1.16% | – |
| CC(C)n1cnc2c(Nc3cccc(Cl)c3)nc(N(CCO)CCCO)nc21 | -9.71% [at 57.5 µM] | – |
| O=S(=O)(c1cccc(-c2nnc3n2CCCCC3)c1)N1CCOCC1 | 4.68% [at 57.5 µM] | – |
| O=C(CC(=O)N/N=C\c1ccc(F)cc1)NCCc1ccccc1 | -8.99% | – |
| Oc1ccc(N=Cc2c(O)ccc3ccccc23)cc1 | -7% [at 57.5 µM] | – |
| CN(c1ccccc1)S(=O)(=O)c1ccc(Cl)c(C(=O)OCC(=O)N2CCOCC2)c1 | -4.38% | – |
| Cc1nn(-c2ccccc2)c(C)c1/C=C/C(=O)OC(C)C(N)=O (centres undefined) | -1.64% | – |
| CCOC(=O)CN(C(=O)COc1nc(-c2ccccc2)cc(C)c1C#N)c1ccc(F)cc1 | 3.15% [at 57.5 µM] | – |
| CC1CCc2c(nc3ncnn3c2Nc2ccc(OC(F)(F)F)cc2)C1 (centres undefined) | -15.3% | – |
| O=C(Nc1ccccc1Cl)/C(Cl)=C(\Cl)S(=O)c1ccccc1 (centres undefined) | – | 31.6 µM (active) |
| Fc1ccc(-c2csc(-c3ccc(C4SCCS4)cc3)n2)cc1F | -5.85% [at 57.5 µM] | – |
| Clc1ccc(Nc2ncnc3c2nnn3Cc2ccccc2)cc1 | 5.96% [at 57.5 µM] | – |

| Compound | activity change, negative = inhibition | Potency |
| --- | --- | --- |
| CN(Cc1cc2cc(F)ccc2[nH]1)Cc1nc(-c2cnccn2)no1 | -6.42% | – |
| CC1CCCCC1NC(=O)CO/N=C/c1ccc(OC(F)F)cc1 (centres undefined) | -9.33% | – |
| O=[N+]([O-])c1ccc2c(c1)C(N1CCOCC1)/C(=C/C1(O)CCCCC1)O2 (centres undefined) | -3.12% | – |
| COc1ccc(C(=O)N/N=C2\CCS(=O)(=O)c3ccc(F)cc32)cc1OC | -0.3% [at 57.5 µM] | – |
| Cc1nn(-c2ccccc2)c(Cl)c1/C=C/C(=O)c1ccc(O)cc1 | – | 15.8 µM (active) |
| O=S(=O)(Nc1n[nH]c(C(F)(F)F)n1)c1ccccc1 | -7.29% [at 57.5 µM] | – |
| O=C(CN1CCN(c2ccc(Cl)cc2)CC1)NCc1cccs1 | -13.5% | – |
| COc1ccc(/C=C/C(=O)Nc2ccc(C)cc2)cc1S(=O)(=O)N1CCOCC1 | -5.96% [at 57.5 µM] | – |
| CC(C)(C)NC(=O)NCc1ccco1 | 4.86% [at 57.5 µM] | – |
| CCOC(=O)C1=C(c2ccc(OC)cc2)C(=O)c2ccccc2C1=O | – | 31.6 µM (active) |
| C/C(=N/NC(=O)c1ccn(C)n1)c1ccncc1 | 5.86% [at 57.5 µM] | – |
| COc1ccc2nc(Nc3nc(-c4cc5ccccc5oc4=O)cs3)sc2c1 | 2.77% | – |
| CCCC(=O)Nc1nnc(-c2ccccc2)o1 | -5.39% [at 57.5 µM] | – |
| O=C(CN1CCN(Cc2ccc(F)cc2Cl)C1=O)NCc1cccs1 | -0.134% | – |
| O=C(NNC(=O)c1ccc(Cl)cc1Cl)c1cccs1 | 4.42% | – |
| Cc1nn(CC(=O)N/N=C/c2ccc(F)cc2)c(C)c1[N+](=O)[O-] | -5.16% [at 57.5 µM] | – |
| Nc1nnc(SCn2nnc3ccccc3c2=O)s1 | -7.57% | – |
| C/C(=N/NC(=O)CC(=O)N/N=C(\C)c1ccc([N+](=O)[O-])cc1)c1ccc([N+](=O)[O-])cc1 | 10.6% [at 57.5 µM] | – |
| N#C/C(=C\N1CCOCC1)S(=O)(=O)c1ccc(Cl)cc1 | -6.91% [at 57.5 µM] | – |
| CC(=O)Nc1ccc(S(=O)(=O)Nc2nc(-c3ccc(C(C)(C)C)cc3)cs2)cc1 | -2.35% | – |
| Cc1ccc(OCC(=O)Nc2nnc(-c3ccco3)s2)cc1 | 3.26% [at 57.5 µM] | – |
| COc1ccc(NC(=S)NCC2CCN(c3ccc(OC)cc3)C2)cc1 (centres undefined) | – | 25.1 µM (active) |
| Cc1ccc(C(=O)Nc2nc(N)n(-c3ccccc3)n2)cc1 | 3.9% [at 57.5 µM] | – |
| COc1ccc(CN(C)C(=S)Nc2ccc(Cl)cc2Cl)cc1 | -4.17% | – |

From PubChem BioAssay AID1454 (National Center for Advancing Translational Sciences (NCATS), 2008)
